High-throughput results as filed in PubChem.
IL-1B inflam inh – blocks inflammasome-driven IL-1 beta release; THP-1 LPS/ATP IL-1B secretion, AlphaLISA, 16 h; stronger effect = lower value; activity change, % at 57.5 µM; actives 4.7% (n = 360,000); in the data active means activity change below about -50%; inconclusive means mostly about -30% to -49%
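Secreted IL-1B measured by AlphaLISA bead assay after 16 h compound exposure of THP-1 cells; compounds (final up to 57.5 uM) added 1 h before LPS (250 ng/mL) and ATP (1.25 mM) stimulation; lower signal means less secretion.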
HT1080 IDH1KD tx – kills HT-1080 cells with IDH1 knockdown. actives 2% (n = 360,000). HT-1080 IDH1 knockdown viability, ATP luminescence, 48 h. Potency, µM (titrated, usually from 46.1 µM), actives largely listed as cytotoxic. AID 686971
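After a 2 h attachment period, IDH1KD HT-1080 cells took pin-transferred compound for 48 h at 37 °C; ATP-based luminescence after 10 min room-temperature reagent incubation reported viability.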
TDP1 cell noCPT – qHTS for Inhibitors of human tyrosyl-DNA phosphodiesterase 1 (TDP1): qHTS in cells in absence of CPT; actives 15% (n = 420,000); Potency, µM (highest dose often 46.2 µM), most hits filed as inhibitors; DT40 Tdp1-/- hTDP1 cells, no CPT, ATP luminescence, 48 h; further: nearly all actives have a fitted effect of over 55% in size
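A cellular qHTS used chicken DT40 cells lacking endogenous Tdp1 but carrying stably transfected human TDP1. Compounds were applied without camptothecin, and cell growth kinetics were judged by ATP-dependent luminescence after ≥48 hr.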
DT40 TDP1 CPT – growth inhibition of DT40 Tdp1-/-;hTDP1 cells with camptothecin (screen for TDP1 inhibitors). AID 686979. actives 12% (n = 420,000). Potency, µM (highest dose often 46.2 µM), most hits filed as inhibitors. chicken DT40 Tdp1-/-;hTDP1 cells + 20 nM CPT, ATP luminescence, 48 h; further: nearly all actives have a fitted effect of over 55% in size
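Cell growth measured by CellTiter-Glo luminescence after a minimum 48 h, 37 C compound exposure with 20 nM CPT in Tdp1-knockout DT40 cells stably expressing hTDP1, seeded 400/well; qHTS titration format.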
HT1080-NT tox – kills 2HG-producing HT-1080-NT fibrosarcoma cells; Potency, µM (series often up to 46.1 µM), usual class: cytotoxic; actives 1.6% (n = 360,000); HT-1080-NT fibrosarcoma viability, CellTiter-Glo ATP luminescence, 48 h;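 further: NT is the 2HG producing partner of a matched IDH1 knockdown line; nearly all actives have a fitted effect of over 55% in size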
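HT-1080-NT fibrosarcoma cells (2HG-overproducing), 750 cells/well in RPMI with 5% FBS, dosed after 2 h and incubated 48 h at 37C. CellTiter-Glo luminescence normalized to DMSO and no-cell wells; concentration-response curves fitted and classed.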
Of the large screens only hits and unclear results are named; the others gave an inactive call. Rows were chosen to be rich in hits. Some 19% of all compounds tested hit in one or more screens of this group. Unless noted, the call rests on the fitted dose curve; in most records, active means well fitted curve in the direction sought with a large enough effect; inconclusive means small, poorly fitted or top-dose-only effect, or another doubt; inactive means no such curve, though single readings can be large; an effect the other way counts as inactive or inconclusive.

COc1cc(C(=O)N[C@H](C(=O)NC2CCCCCC2)C(C)C)cc(OC)c1OC	none
COc1ccc(CCNc2cc(C)nc3c(-c4ccccc4)c(C)nn23)cc1OC	TDP1 cell noCPT 16µM, DT40 TDP1 CPT inconclusive
CN1CSC2=C(C#N)C(c3cccc(OCc4ccccc4)c3)CC(=O)N2C1 (stereo not given)	TDP1 cell noCPT inconclusive, DT40 TDP1 CPT 20.6µM, HT1080-NT tox inconclusive
CC1(C)Cc2ccccc2C(NNC(=O)c2ccccn2)=N1	HT1080 IDH1KD tx inconclusive, TDP1 cell noCPT 21µM, DT40 TDP1 CPT 18µM
CC1(C(=O)NCc2ccccc2)CN(S(C)(=O)=O)CC(=O)N1CCCN1CCOCC1 (stereo not given)	none
CC1CCN(Cc2ccc(-c3nnn(CC(=O)Nc4ccccc4Cl)n3)cc2)CC1	TDP1 cell noCPT 21µM, DT40 TDP1 CPT 16µM
CN(Cc1cccc(F)c1)C(=O)c1ccc(S(=O)(=O)N2CCCCCC2)cc1	IL-1B inflam inh -66, TDP1 cell noCPT inconclusive, DT40 TDP1 CPT inconclusive
O=c1[nH]c(SCc2c(Cl)cccc2Cl)nc2ccccc12	none
COC(=O)CSc1nsc(SCC(=O)OC)c1C#N	IL-1B inflam inh -100, HT1080 IDH1KD tx inconclusive
CCCSCCCNC(=O)c1cc2n(n1)CCCN(Cc1ccc(C)cc1)C2=O	TDP1 cell noCPT inconclusive, DT40 TDP1 CPT 18µM (no result: IL-1B inflam inh, HT1080 IDH1KD tx, HT1080-NT tox)
Cc1ccc(C(=O)NCC(c2cccs2)S(=O)(=O)c2ccccc2)cc1C (stereo not given)	TDP1 cell noCPT 4.1µM, DT40 TDP1 CPT 15µM (no result: IL-1B inflam inh, HT1080 IDH1KD tx, HT1080-NT tox)
Cc1nnc(-c2cnn(-c3ccccc3)c2N)n1Cc1ccc(F)cc1	none
Cc1ccc(OCc2nc(-c3ccccc3)no2)cc1	HT1080 IDH1KD tx inconclusive, DT40 TDP1 CPT inconclusive
CC1(C(=O)Nc2cccc3ncccc23)CCN1C(=O)CCc1ccccc1 (stereo not given)	TDP1 cell noCPT inconclusive, DT40 TDP1 CPT inconclusive
FC(F)(F)c1cnc(NNC(=S)Nc2ccccc2)c(Cl)c1	IL-1B inflam inh inconclusive, TDP1 cell noCPT inconclusive, DT40 TDP1 CPT inconclusive
CCC(=O)N1N=C(c2ccc(NS(=O)(=O)c3ccccc3)cc2)CC1c1ccco1 (stereo not given)	TDP1 cell noCPT 23µM, DT40 TDP1 CPT inconclusive
O=C(NC1CCCCC1)C(c1ccc(F)cc1)N(Cc1ccco1)C(=O)CN1C(=O)c2ccccc2S1(=O)=O (stereo not given)	TDP1 cell noCPT 18.4µM, DT40 TDP1 CPT inconclusive
Cc1ccc2nc(N(CCN(C)C)C(=O)c3cc(Cl)sc3Cl)sc2c1	none
COc1ccc(CNC(=O)Cn2nnc(-c3ccc(NC(=O)C4CCCCC4)cc3)n2)cc1	none
O=c1c(-c2ccc(F)cc2)nc2cnc(Oc3cccc(Cl)c3)nc2n1C[C@H]1CCCO1	DT40 TDP1 CPT inconclusive (no result: IL-1B inflam inh, HT1080 IDH1KD tx, HT1080-NT tox)
CCOC(=O)n1c(=O)n(Cc2c(Cl)cccc2Cl)c2ccccc21	TDP1 cell noCPT inconclusive, DT40 TDP1 CPT inconclusive
Cc1ccc(-c2csc(NC(=O)CN3CCOCC3)n2)cc1C	TDP1 cell noCPT 16µM, DT40 TDP1 CPT inconclusive
COc1ccccc1OCC(=O)N(Cc1nc(-c2ccccc2)no1)C1CCCCC1	TDP1 cell noCPT 21µM, DT40 TDP1 CPT 23µM
Cc1ccc(NC2=NC(c3ccc(F)cc3)n3c(nc(C)cc3=O)N2)c(C)c1 (stereo not given)	HT1080-NT tox inconclusive
CNc1cnc(-c2ccccc2OC)cn1	HT1080 IDH1KD tx inconclusive
N#Cc1ccc(CN2CCC3(CC2)CCN(C(=O)c2cc(C(F)(F)F)cc(C(F)(F)F)c2)CC3)cc1	TDP1 cell noCPT 13µM, DT40 TDP1 CPT 23µM (no result: IL-1B inflam inh, HT1080 IDH1KD tx, HT1080-NT tox)
N#C/C(=C\c1ccc(-c2ccc(S(=O)(=O)N3CCOCC3)cc2)o1)C(=O)NC1CC1	TDP1 cell noCPT 21µM, DT40 TDP1 CPT 12µM
